{"source": "PubChem BioAssay AID489025", "about": "(Southern Research Specialized Biocontainment Screening …, 2010)", "note": "Out of some 2,300 compounds screened, about 790 (34%) were called active. The list shows a part of the results. Potency and affinity values are given separately. Values without a mark were called inactive. The rule behind the calls is not given here."}
{"assay": "THP-1 cell cytotoxicity, dose response, cytotoxicity control for non-replicating M. tuberculosis project (AID 489025)", "details": "THP-1 cell viability; series mostly up to 40 µM; viability: at the top concentration", "units": {"viability": "%"}}
{"compound": "Cc1ccc2c(CC(=O)OCC(=O)Nc3ccc(Cl)cn3)coc2c1", "viability": 118}
{"compound": "O=C(Oc1ccccc1)c1cc2ccccc2o1", "viability": 136}
{"compound": "CCc1ccc(OCCCC(=O)Nc2nccs2)cc1", "viability": 90.2}
{"compound": "COc1ccc(NC(=O)CO/N=C2/CCCc3nonc32)c(OC)c1", "viability": 103}
{"compound": "Cc1cc(C(=O)COc2cccc3cccnc23)c(C)n1C", "viability": 108}
{"compound": "O=C(Oc1cccc2cccnc12)c1cccc(-n2cnnn2)c1", "viability": 97.8}
{"compound": "O=C(Oc1cccc2cccnc12)c1cccc([N+](=O)[O-])c1", "viability": 109}
{"compound": "O=C(Oc1ccccc1Cl)c1ccc2c(=O)n3c(nc2c1)CCC3", "viability": 103}
{"compound": "S=c1[nH]c2ccccc2o1", "viability": 110}
{"compound": "O=C1CC(N2CCN(Cc3ccccc3)CC2)C(=O)N1CCc1ccccc1", "note": "(centres undefined)", "viability": 104}
{"compound": "O=C1C=CC(=O)N1N(c1ccccc1)c1ccccc1", "viability": 94.9}
{"compound": "Cc1c(C(=O)NNC(=O)c2csc(N3CCOCC3)n2)oc2ccccc12", "viability": 97.8}
{"compound": "COC(=O)C1=C(C(=O)OC)C(c2cc(Cl)ccc2O)c2sc(=O)[nH]c2S1", "note": "(centres undefined)", "viability": 113}
{"compound": "O=c1oc2ccccc2c2c1nnn2CCO", "viability": 93.3}
{"compound": "Clc1cccc(-c2ccc(CNCc3ccccn3)o2)c1", "viability": 114}
{"compound": "Cc1ccc(-c2cc(C(F)(F)F)n3nc(C(=O)NCCCn4ccnc4)cc3n2)cc1C", "viability": 113}
{"compound": "Fc1ccc(-c2ccc(CNCc3ccccn3)o2)cc1Cl", "viability": 83.4}
{"compound": "c1ccc(-c2nc(NCCCn3ccnc3)c3ccccc3n2)cc1", "viability": 89.2}
{"compound": "Clc1ccc(-c2ccc(CNCc3ccccn3)o2)cc1", "viability": 74.1}
{"compound": "O=C(NCCC1=CCCCC1)c1ccc(Br)o1", "viability": 92.7}
{"compound": "CC(=O)c1cccc(NC(=O)C2COc3ccccc3O2)c1", "note": "(centres undefined)", "viability": 87.6}
{"compound": "CCCc1cc(=O)n2[nH]c(C)c(-c3ccccc3)c2n1", "viability": 79.2}
{"compound": "Cc1ccc(C(=O)CCNc2ccc(Br)cc2)o1", "viability": 120}
{"compound": "CC(=O)n1cc(/C=C2/N=C(c3ccccc3)OC2=O)c2ccccc21", "viability": 127}
{"compound": "CCCOC(=O)c1ccc(-c2ccc(C=O)o2)cc1", "viability": 114}
{"compound": "Cc1cccc(C)c1N1C(=O)CC(N2CCSCC2)C1=O", "note": "(centres undefined)", "viability": 104}
{"compound": "Cc1ccc(-c2noc(CCC(=O)Nc3cccc(C#N)c3)n2)cc1", "viability": 91.4}
{"compound": "CCOC(=O)N/N=C\\c1ccc([N+](=O)[O-])s1", "viability": 75.6}
{"compound": "CCCOC(=O)c1ccc(NC(=O)Cc2cccs2)cc1", "viability": 103}
{"compound": "COC(=O)N/N=C/c1ccc([N+](=O)[O-])s1", "viability": 74.3}
{"compound": "O=C(COC(=O)c1cccc([N+](=O)[O-])c1)NCc1cccs1", "viability": 129}
{"compound": "C/C(Cn1nnc([N+](=O)[O-])n1)=N\\NC(=O)c1ccncc1", "viability": 80.4}
{"compound": "Brc1c(CSc2nncc3ccccc23)nc2ccccn12", "viability": 88.4}
{"compound": "CCN(CC)c1ccc2cc(C(=O)NCc3ccc(F)cc3)c(=N)oc2c1", "viability": 72.3}
